# Tau fluor cs = counter-screen for tau fibril formation inhibitors; tau K18 P301L Alexa594 fluorescence, heparin fibrillization; Potency, µM (doses to about 57.7 µM), without a hit: at the highest dose activity change, negative = decrease; actives 0.93% (n = 280,000); further: potency means the concentration at half of the fitted maximal effect; nearly all actives have a fitted effect of over 55% in size
#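 Human tau K18 P301L (15 uM unlabeled, 0.24 uM Alexa 594-labeled) in 100 mM sodium acetate pH 7 with 20 uM heparin, 6 hr at 37 C. ThT 30 uM added, 1 hr ambient; Alexa 594 FP and total fluorescence read at 555/632 nm.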
# Tau ThT inhib = blocks human tau fibril formation measured by thioflavin T; actives 2.1% (n = 270,000); P10636; AID 1460; recombinant tau K18 P301L (four-repeat tau fragment), heparin-induced fibrillization, ThT fluorescence; Potency, µM (doses to about 57.4 µM), for inactives: at the highest dose activity, negative = inhibition, most hits filed as inhibitors; further: potency means the concentration at half of the fitted maximal effect; nearly all actives have a fitted effect of over 55% in size
# Target sequence (P10636 561-689 P618L limits assumed): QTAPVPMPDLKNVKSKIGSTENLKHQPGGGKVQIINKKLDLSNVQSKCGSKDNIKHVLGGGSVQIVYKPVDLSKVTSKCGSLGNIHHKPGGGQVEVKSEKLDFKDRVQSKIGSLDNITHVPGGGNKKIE
#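 Heparin-induced fibrillization of the P301L-mutant K18 repeat-domain fragment of human tau was followed by ThT binding in quantitative high-throughput format.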
# Tau FP inhib = inhibitors of human tau fibril formation; actives 0.39% (n = 280,000); K18 P301L tau heparin fibrillization, Alexa594 FP, 6 h; P10636; AID 1468; Potency, µM (top dose mostly 57.7 µM), inactives show at the highest dose activity, negative = inhibition, usual class: inhibitors; further: potency means the concentration at half of the fitted maximal effect; nearly all actives have a fitted effect of over 55% in size
#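 K18 P301L tau (15 uM unlabeled/0.24 uM Alexa 594-labeled, final) + compound + heparin 20 uM final; 100 mM NaOAc pH 7; 6 hr 37 C; ThT 30 uM final added, 1 hr RT; FP ex 555/em 632 nm.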
# FBPA coupling cs = coupling enzyme interference in Giardia aldolase counter-screen. coupling enzyme system counterscreen, AmpLite Red fluorescence. actives 0.67% (n = 290,000). AID 2472. activity change, negative = inhibition, % at 58.2 µM, hits read low; in the data active means activity change below about -30%
#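 Counterscreen of the coupled detection system alone, without aldolase: glyceraldehyde-3-phosphate coupling enzymes plus AmpLite Red readout. Compounds at 57.5 uM final, 10 min RT preincubation, 20 min RT reaction, fluorescence 525/598 nm.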
# Sfp PPTase inh = blocks B. subtilis Sfp PPTase activity. AID 1490. Potency, µM, for inactives: largest response in the series, negative = inhibition, usual class: inhibitors. Q9F4F7. Biochemical Sfp PPTase activity, qHTS. actives 3.5% (n = 310,000);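 further: the enzyme is Sfp with the accession as filed and its product quenches rhodamine fluorescence; potency means the concentration at half of the fitted maximal effect; 0% = enzyme reaction without inhibitor and -100% = no enzyme wells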
#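 After 15 min at room temperature with compound, 15 nM Sfp received 5 uM rhodamine-CoA plus 12.5 uM BHQ-2-ybbR (50 mM Hepes pH 7.6, 10 mM MgCl2). Rate came from the fluorescence difference over 30 min, ex 525/em 598 nm.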
# An asterisk follows results filed as active; ? = inconclusive; · = not tested or not shown; ! = not active in a repeat; [ ] = dose if it differs, or a comment. Sampled rows, rich in hits. Any-hit rate of the full collection: about 5.2%. Unless noted, the call rests on the fitted dose curve; in most records, active means well fitted curve in the direction sought with a large enough effect; inconclusive means small, poorly fitted or top-dose-only effect, or another doubt; inactive means no such curve, though single readings can be large; an effect the other way counts as inactive or inconclusive. Unless noted, on the % scale 0 is the no-effect control and ±100 the full control effect.
SMILES,Tau fluor cs,Tau ThT inhib,Tau FP inhib,FBPA coupling cs,Sfp PPTase inh
CC1=C(/C=C/C(C)=C/C=C/C(C)=C/C(=O)Nc2ccc(O)cc2)C(C)(C)CCC1,11µM*[quencher],16µM*,14%,-15,28%
CCN(CC)/[N+]([O-])=N/Oc1cc(O/N=[N+](\[O-])N(C)C)c([N+](=O)[O-])cc1[N+](=O)[O-],·,·,·,0,-20%
CCOc1cccc(C(=O)NNC(=O)C2C3C=CC(C3)C2C(=O)O)c1 (centres undefined),·,·,·,·,35µM*
Nc1nc(SCC(=O)c2ccc([N+](=O)[O-])cc2)n[nH]1,-3%,-2%,2%,-6,32µM*
CC(=O)Nc1ccc(C2=NN(c3ccccc3)C(c3cccs3)C2)cc1 (centres undefined),8.9µM*[quencher],-11%,?,1,2%
O=C(CN1CCOCC1)Nc1ccccc1Sc1ccccc1,-3%,-6%,7%,1,15%
CCOC(=O)c1sc(NC(=O)CSc2nc3c(cc2C#N)CCCCC3)c(C#N)c1C,-25%,-19%,?,-2,-26%
O=C(NCc1ccc2c(c1)OCO2)c1ccc(C2SCC(=O)N2Cc2ccco2)cc1 (centres undefined),-2%,-10%,2%,-3,35µM*
CN(C)S(=O)(=O)c1ccc(-c2csc(N/N=C/c3ccco3)n2)cc1,?,?,10%,0,-2%
COc1ccc(N2CC(NC(=O)c3ccc(S(=O)(=O)N4CCOCC4)cc3)CC2=O)cc1OC (centres undefined),-4%,0%,-13%,·,·
O=C(CCCN1C(=O)/C(=C\c2ccccc2)SC1=S)Nc1ccc(O)cc1,14µM*[quencher],?,14%,2,-1%
COc1cccc(C2C3=C(Nc4[nH]n(-c5ccccc5)c(=O)c42)c2ccccc2C3=O)c1 (centres undefined),?,5µM*,0%,-5,-21%
COc1cccc([C@@H]2Oc3ccc(OC)cc3/C(=N/OC[C@@H](O)COCc3ccco3)[C@@H]2O)c1,-7%[11.6 µM],-6%[11.5 µM],1%[11.6 µM],0,2%
O=C(CSc1nnc(-c2ccco2)c(-c2ccco2)n1)c1ccccc1,8%[2.34 µM],10%,-7%,-2,14%
O=C(Nc1cccc(N=Cc2cc(Cl)cc(Br)c2O)c1)c1ccco1,-18%,16µM*,-18%,-8,6%
O=C(COc1ccc2ccccc2c1)Nc1cccc(C(=O)Nc2ccccc2C(=O)O)c1,-9%,12%,7%,7,7%
COc1ccc(-c2onc3ccc(Br)cc23)cc1,-14%,-14%,-17%,-3,71µM*
CCOC(=O)C(C)Sc1nc(-c2ccccn2)ncc1OC (centres undefined),-2%,-9%,-5%,-8,35µM*
COC(=O)C1=C(C)N(Cc2ccccc2)[C@]23O[C@](C(=O)OC)(C(=O)N2C1c1ccccc1)C(c1ccccc1)C3C(=O)c1ccccc1 (some centres undefined),-16%[11.6 µM],-15%[11.5 µM],-5%[11.6 µM],-1,20%
COC(=O)c1ccc(C(=O)O)nc1,-1%,0%,0%,4,79µM*
Cc1cccc2c1-c1sc(C(=O)Nc3ccccc3N3CCN(C)CC3)cc1CO2,-28%,·,4%,0,35µM*
CC(=O)OC[C@@H]1O[C@H](CCO/N=C(\C)CCN2CCc3nc(-c4ccccc4)c(-c4ccccc4)cc3C2)C=C[C@@H]1OC(C)=O,-4%[11.6 µM],-10%[11.5 µM],-4%[11.6 µM],1,-2%
CCOCCCn1c(=N)c(C(N)=S)cc2c(=O)n3cccc(C)c3nc21,2%,-14%,-7%,-45*,-109%
CC1CCCC(C)N1C(=S)NCc1ccco1 (centres undefined),-11%,?,-2%,-1,35µM*
Cc1cc(=O)oc2cc(O[C@@H]3O[C@H](C(=O)O)[C@@H](O)[C@H](O)[C@H]3O)ccc12,0%,-2%,-4%,7,12%
SMILES,Tau fluor cs,Tau ThT inhib,Tau FP inhib,FBPA coupling cs,Sfp PPTase inh
Cn1cc(/C=N/NC(=O)COc2ccccc2[N+](=O)[O-])c2ccccc21,?,?,15%,-9,35µM*
Cc1ccc(NC(=O)CC2Nc3cccc4cccc(c34)NC2=O)cc1 (centres undefined),14µM*[quencher],14µM*,?,·,·
Cc1ccc2cc(C(c3nnnn3Cc3ccccc3)N3CCc4ccccc43)c(=O)[nH]c2c1C (centres undefined),-20%,-15%,7%,-23,50µM*
CC(=O)N1CCN(c2ccc(NCc3cccc4ccccc34)cc2)CC1,·,·,·,-3,-22%
CC12CCC3c4ccc(OCc5ccccc5)cc4CCC3C1CC(O)C2O (centres undefined),-29%,?,5%,-1,-36%
O=C(c1ccc2c(c1)N(Cc1ccccc1F)C(=O)c1ccccc1S2(=O)=O)N1CCN(c2ccccc2F)CC1,-17%,-5%,0%,·,·
COc1cc(C(=O)N2CCN(c3ccc(Nc4ccccc4)nn3)CC2)cc(OC)c1OC,-16%,?,3%,·,·
COc1ccc2[nH]c3c(=O)n(Cc4ccc(C(=O)N5CCCCCC5)cc4)c(=S)[nH]c3c2c1,-21%,-5%,2%,-1,9%
CC1=C(C#N)C(=O)NC(=O)/C1=C/c1ccc(-c2ccc(S(N)(=O)=O)cc2)o1,?,16µM*,-18%,0,79µM*
O=C(NCCCc1nc2ccccc2n1Cc1ccccc1Cl)c1ccco1,-5%,-7%,2%,·,·
O=C1c2cccc3cc([N+](=O)[O-])cc(c23)C(=O)N1CCN1CCCC1,?,·,13%,0,-2%
Oc1ccc(N2CCN(C(=S)NCCc3ccccc3)CC2)cc1,-27%,14µM*,13%,-1,11µM*
CCOC(=O)c1cc(C#N)c(SCC(=O)Nc2ccc(C(C)=O)cc2)[nH]c1=O,-19%,?,-7%,-3,-2%
COc1cccc(C(=O)Nc2ccc(Cl)c(-c3nc4ccccc4[nH]3)c2)c1,?,?,25µM*,·,·
Cc1c(Cl)cccc1NC(=O)c1cc2nc(-c3ccc4c(c3)OCO4)cc(C(F)(F)F)n2n1,0%,2%,-8%,·,·
COc1cccc(NC(=O)C2CCN(c3nnc(C)c4c(C)n(-c5ccccc5)nc34)CC2)c1,-11%,-13%,-2%,·,·
Cc1ccnc(SCC(=O)c2ccc([N+](=O)[O-])cc2)n1,-17%,?,-3%,0,45µM*
CCN1CCc2nc(NC(=O)c3ccccc3)sc2C1,-4%,-9%,-6%,-3,-9%
CCNCc1ccccc1OCc1ccccc1,3%,4%,3%,5,22%
CS(=O)(=O)c1ncc(Cl)c(C(=O)Nc2ccc(N3CCOCC3)cc2)n1,?,3.2µM*,?,-3,-42%
O=C(c1cccnc1)N1CCN(Cc2ccc3ccccc3c2)CC1,·,·,·,1,-1%
O=C(CSc1nc(=O)[nH]c2c1CCC2)Nc1cc(C(F)(F)F)ccc1Cl,-12%,-9%,-10%,·,·
CN(C)CCc1cc2c(c3c1ccc1ccccc13)OCO2,?,?,-6%,-36*!,-5%
O=C1/C(=C/c2cccs2)COc2ccccc21,-4%,?,9%,3,13%

# Compound activity as filed in PubChem.
